Assay [1] can be described thus: qHTS assay to identify small molecule antagonists of the thyroid receptor (TR) signaling pathway (AID 743065). Also: nearly all actives have a fitted effect of over 55% in size. Also: potency is read from the fitted curve at half-maximal effect. The essentials: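 GH3.TRE-Luc rat pituitary cells carrying two TR response elements driving luciferase were plated for 4 h, given compound plus 1 nM T3 (final), and incubated 23.5 h at 37 C. ONE-Glo luminescence measured reporter inhibition; CellTiter-Fluor fluorescence tracked cytotoxicity.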

Assay [2] concerns thyroid hormone receptor (rat, GH3 cells). Nature of the assay: qHTS assay to identify small molecule agonists of the thyroid receptor (TR) signaling pathway (AID 743066; calls by dose curve). On the technique in general: qHTS replaces the single test concentration by a dilution series.
Assay [3] is described as follows: qHTS assay to identify small molecule antagonists of the estrogen receptor alpha (ER-alpha) signaling pathway using the BG1 cell line - cell viability counter screen (AID 743081).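 Also: compound given together with 17beta-estradiol as the ER stimulus; series mostly up to about 70 µM; nearly all actives have a fitted effect of over 45% in size.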
The next assay addresses Aromatase (Homo sapiens) (UniProt P11511). Nature of the assay: qHTS assay to identify aromatase inhibitors (AID 743083). Also: nearly all actives have a fitted effect of over 55% in size. Also: potency is read from the fitted curve at half-maximal effect.
A short description of assay [4]: qHTS assay to identify aromatase inhibitors - cell viability counter screen (AID 743084).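 Also: cells stimulated with testosterone during compound exposure; nearly all actives have a fitted effect of over 55% in size.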 Also: potency is read from the fitted curve at half-maximal effect.
Assay [5] concerns the target Aryl hydrocarbon receptor (Homo sapiens) (UniProt P35869). As to the kind of experiment: qHTS assay to identify small molecule that activate the aryl hydrocarbon receptor (AhR) signaling pathway (AID 743085). Also: nearly all actives have a fitted effect of over 15% in size. Also: potency is read from the fitted curve at half-maximal effect.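 As to activation: HG2L7.5c1 human HepG2 liver cells with stably integrated DRE-driven firefly reporter; series mostly up to about 70 µM.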 The essentials: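 AhR agonist activity is inferred from enhanced light output of a DRE-controlled firefly luciferase reporter in HepG2 cells, measured with ONE-Glo following 24 h treatment at 37C.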

A short description of assay [6]: qHTS assay to identify small molecule that activate the aryl hydrocarbon receptor (AhR) signaling pathway - cell viability counter screen (AID 743086).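 Also: HepG2 liver cells carrying the AhR DRE luciferase reporter; series mostly up to about 70 µM; nearly all actives have a fitted effect of over 45% in size.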 The essentials: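 HepG2-AhR-luc (HG2L7.5c1) cells, 4000/well, were preincubated 5 h at 37C, exposed to compound in qHTS format for 24 hr at 37C, then given CellTiter-Fluor for 30 min; viability was read as fluorescence in the reporter wells.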

The target of assay [7] is Peroxisome proliferator-activated receptor gamma (Homo sapiens) (UniProt P37231). Nature of the assay: qHTS assay to identify small molecule agonists of the peroxisome proliferator-activated receptor gamma (PPARg) signaling pathway (AID 743094; active = well fitted activation curve with a large enough effect in the signal ratio in the repeat runs, not every such curve was filed as active; inconclusive = weak or mixed curves, or effect the other way; inactive = no such curve, though single readings can be large or run the other way; the % refers to the signal ratio). The essentials: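 Following 5 h plating at 37C, PPARg-bla HEK293H cells receive compound or DMSO for 17 h; fluorescence intensity is recorded after LiveBLAzer B/G loading for 1 h at room temperature.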
Peroxisome proliferator-activated receptor gamma (Homo sapiens), sequence (P37231 whole entry, looked up): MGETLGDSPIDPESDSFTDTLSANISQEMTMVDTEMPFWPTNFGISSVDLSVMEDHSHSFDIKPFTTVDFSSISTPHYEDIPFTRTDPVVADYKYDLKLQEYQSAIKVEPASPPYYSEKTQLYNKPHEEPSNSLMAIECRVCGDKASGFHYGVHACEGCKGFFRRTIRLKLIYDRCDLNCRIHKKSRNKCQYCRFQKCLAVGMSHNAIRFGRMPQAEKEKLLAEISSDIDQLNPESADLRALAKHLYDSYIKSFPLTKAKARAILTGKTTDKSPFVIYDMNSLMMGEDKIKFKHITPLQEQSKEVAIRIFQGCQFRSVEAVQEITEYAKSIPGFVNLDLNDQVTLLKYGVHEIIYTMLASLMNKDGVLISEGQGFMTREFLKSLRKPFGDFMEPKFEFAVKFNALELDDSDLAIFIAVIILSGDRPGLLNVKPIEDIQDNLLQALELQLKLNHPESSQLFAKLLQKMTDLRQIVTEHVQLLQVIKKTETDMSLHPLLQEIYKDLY

Assay [8] has the same target. As to the kind of experiment: qHTS assay to identify small molecule antagonists of the peroxisome proliferator-activated receptor gamma (PPARg) signaling pathway (AID 743191; calls by dose curve; also: series mostly up to about 63 µM; nearly all actives have a fitted effect of over 30% in size). The gist of the method:
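GeneBLAzer PPARg UAS-bla HEK293H cells carrying a UAS-driven beta-lactamase reporter were plated at 3000 cells/well, preincubated 5 h at 37C, then given compound for 17 h at 37C; LiveBLAzer B/G FRET substrate was read after 1 h at room temperature.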

Assay [9] can be described thus: qHTS assay to identify small molecule antagonists of the peroxisome proliferator-activated receptor gamma (PPARg) signaling pathway - cell viability counter screen (AID 743194). Also: nearly all actives have a fitted effect of over 55% in size. Also: potency is read from the fitted curve at half-maximal effect. The gist of the method: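 PPARg-UAS-bla HEK293H cells were plated, rested 5 h at 37 C, then treated with compounds plus rosiglitazone (50 nM final) for 17 h at 37 C; viability was then read by CellTiter-Glo luminescence after 30 min at room temperature.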

The nature of assay [10]: qHTS assay for small molecule agonists of the antioxidant response element (ARE) signaling pathway (AID 743202; active = well fitted activation curve with a large enough effect in the signal ratio in the repeat runs, not every such curve was filed as active; inconclusive = weak or mixed curves, or effect the other way; inactive = no such curve, though single readings can be large or run the other way; the % refers to the signal ratio). The essentials: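 Compounds delivered in DMSO to ARE-bla HepG2 cells (2,000 cells/well, pre-incubated 5 h) and left 16 h at 37 C. LiveBLAzer B/G FRET substrate then added for 2 h at RT before fluorescence reading.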
The nature of assay [11]: qHTS assay for small molecule agonists of the antioxidant response element (ARE) signaling pathway - cell viability counter screen (AID 743203; calls by dose curve; also: nearly all actives have a fitted effect of over 55% in size; also: potency is read from the fitted curve at half-maximal effect). The essentials: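 Compounds in DMSO were pinned onto ARE-bla HepG2 cells plated 5 hrs earlier at 2,000 cells/well. Sixteen hours later at 37C/5% CO2, CellTiter-Glo was added and luminescence measured after 30 min at room temperature.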

Assay [12] is described as follows: qHTS assay for small molecule activators of the heat shock response signaling pathway - cell viability counter screen (AID 743209). Also: nearly all actives have a fitted effect of over 50% in size. The gist of the method:
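Counter screen for cytotoxicity in HeLa HSE-bla reporter cells. Treatment was 5 h at 37 C; viability was detected by luminescent ATP assay (CellTiter-Glo) in the same wells as the beta-lactamase read.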

The nature of assay [13]: qHTS assay for small molecule activators of the heat shock response signaling pathway (AID 743210; active = well fitted activation curve with a large enough effect in the signal ratio in the repeat runs, with a control signal flat, not every such curve was filed as active; inconclusive = weak or mixed curves; the % refers to the signal ratio;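 also: HeLa cells with beta-lactamase reporter driven by heat shock elements; series mostly up to about 63 µM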). The essentials:
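Reporter gene assay: HeLa cells stably bearing an HSE-bla construct, compound treatment 5 h at 37 C, LiveBLAzer substrate 2.5 h at RT, fluorescence intensity.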

Assay [14] in a line: qHTS assay to identify small molecule agonists of the peroxisome proliferator-activated receptor delta (PPARd) signaling pathway - cell viability counter screen (AID 743211). Also: nearly all actives have a fitted effect of over 55% in size. Also: potency is read from the fitted curve at half-maximal effect. The gist of the method: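 qHTS cell viability: PPARd-bla HEK293H; 17 h cpd, 37C; CellTiter-Glo, luminescence at 30 min RT.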
Assay [15] is described as follows: qHTS assay to identify small molecule antagonists of the estrogen receptor alpha (ER-alpha) signaling pathway - cell viability counter screen (AID 743074; calls by dose curve;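 also: HEK293 cells carrying ER-alpha-UAS-bla reporter stimulated with 17beta-estradiol; nearly all actives have a fitted effect of over 45% in size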).
For assay [16], the target named is Estrogen receptor (Homo sapiens) (UniProt P03372). Nature of the assay: qHTS assay to identify small molecule antagonists of the estrogen receptor alpha (ER-alpha) signaling pathway (AID 743069; active = well fitted curve in the direction sought with a large enough effect in the signal ratio in the repeat runs, not every such curve was filed as active; inconclusive = weak or mixed curves, or effect the other way; inactive = no such curve, though single readings can be large or run the other way; the % refers to the signal ratio; also: potency is read from the fitted curve at half-maximal effect). The essentials:
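Estradiol-stimulated ER-alpha-UAS-bla HEK293 cells, 18 hr compound exposure at 37C. LiveBLAzer B/G substrate, 2 hr RT, fluorescence read.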

Assay [17] has the same target. As to the kind of experiment: qHTS assay to identify small molecule agonists of the estrogen receptor alpha (ER-alpha) signaling pathway (AID 743075; calls by dose curve;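 also: HEK293 GripTite cells with ER-alpha and UAS-driven beta-lactamase reporter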).
Assay [18] has the same target. Nature of the assay: qHTS assay to identify small molecule agonists of the estrogen receptor alpha (ER-alpha) signaling pathway using the BG1 cell line (AID 743079). Also: nearly all actives have a fitted effect of over 20% in size. Also: potency is read from the fitted curve at half-maximal effect.
Assay [19] is described as follows: qHTS assay to identify small molecule antagonists of the estrogen receptor alpha (ER-alpha) signaling pathway using the BG1 cell line (AID 743080; calls by dose curve;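 also: BG1 cells stimulated with 17beta-estradiol alongside compound; series mostly up to about 70 µM; nearly all actives have a fitted effect of over 25% in size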). The gist of the method:
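BG1-Luc-4E2 cells (endogenous full-length ER-alpha, stable 4×ERE-luciferase) were starved 5 days in phenol-red-free medium with 10% charcoal-stripped FBS, plated 24 h, then given compound plus 17beta-estradiol for 21.5 h at 37 C; ONE-Glo luminescence read after 30 min.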

Values without a mark were called inactive. Activity calls are given as the source filed them. Unless noted, calls follow the shape of the dose curve; as a rule, active = well fitted curve in the direction sought with a large enough effect in the repeat runs; inconclusive = weak or mixed curves; inactive = no such curve, though single readings can be large; an effect the other way counts as inactive or inconclusive.

Aryl hydrocarbon receptor (Homo sapiens), sequence (P35869 whole entry, looked up): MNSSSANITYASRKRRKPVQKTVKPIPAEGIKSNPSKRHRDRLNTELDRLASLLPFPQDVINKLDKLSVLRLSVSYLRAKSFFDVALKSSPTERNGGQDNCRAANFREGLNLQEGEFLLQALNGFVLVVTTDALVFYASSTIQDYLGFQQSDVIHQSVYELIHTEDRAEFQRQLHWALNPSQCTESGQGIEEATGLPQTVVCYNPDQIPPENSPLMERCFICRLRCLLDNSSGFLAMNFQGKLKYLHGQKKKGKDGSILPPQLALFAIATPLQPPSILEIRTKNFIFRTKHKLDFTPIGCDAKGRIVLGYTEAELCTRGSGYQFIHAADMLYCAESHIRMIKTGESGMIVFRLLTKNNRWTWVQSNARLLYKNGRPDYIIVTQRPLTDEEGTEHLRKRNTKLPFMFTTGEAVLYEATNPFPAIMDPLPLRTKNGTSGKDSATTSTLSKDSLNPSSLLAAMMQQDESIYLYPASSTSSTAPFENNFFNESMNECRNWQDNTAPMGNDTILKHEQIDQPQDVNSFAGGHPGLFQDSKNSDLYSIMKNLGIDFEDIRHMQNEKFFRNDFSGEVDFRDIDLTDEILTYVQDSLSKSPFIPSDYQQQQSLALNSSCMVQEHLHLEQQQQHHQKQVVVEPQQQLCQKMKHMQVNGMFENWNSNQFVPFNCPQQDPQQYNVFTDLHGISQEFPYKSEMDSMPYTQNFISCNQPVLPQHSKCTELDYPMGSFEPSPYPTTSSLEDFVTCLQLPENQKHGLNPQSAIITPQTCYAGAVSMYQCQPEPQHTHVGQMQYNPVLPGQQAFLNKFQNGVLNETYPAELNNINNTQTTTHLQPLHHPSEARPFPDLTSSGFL
Aromatase (Homo sapiens), sequence (P11511 whole entry, looked up): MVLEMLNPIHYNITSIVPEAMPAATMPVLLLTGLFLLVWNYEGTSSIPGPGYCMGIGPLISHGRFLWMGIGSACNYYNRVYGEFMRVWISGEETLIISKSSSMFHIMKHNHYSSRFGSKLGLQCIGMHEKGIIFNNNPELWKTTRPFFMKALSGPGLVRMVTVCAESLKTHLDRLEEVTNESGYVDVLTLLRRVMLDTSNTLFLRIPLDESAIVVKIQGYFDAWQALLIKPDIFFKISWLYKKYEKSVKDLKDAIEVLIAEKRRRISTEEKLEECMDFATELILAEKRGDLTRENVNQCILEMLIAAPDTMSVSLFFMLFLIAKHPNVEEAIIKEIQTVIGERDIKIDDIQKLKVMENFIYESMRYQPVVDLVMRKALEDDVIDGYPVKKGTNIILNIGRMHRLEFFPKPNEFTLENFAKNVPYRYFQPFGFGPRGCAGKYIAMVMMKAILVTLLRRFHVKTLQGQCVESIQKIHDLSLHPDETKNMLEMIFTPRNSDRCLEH
Estrogen receptor (Homo sapiens), sequence (P03372 whole entry, looked up): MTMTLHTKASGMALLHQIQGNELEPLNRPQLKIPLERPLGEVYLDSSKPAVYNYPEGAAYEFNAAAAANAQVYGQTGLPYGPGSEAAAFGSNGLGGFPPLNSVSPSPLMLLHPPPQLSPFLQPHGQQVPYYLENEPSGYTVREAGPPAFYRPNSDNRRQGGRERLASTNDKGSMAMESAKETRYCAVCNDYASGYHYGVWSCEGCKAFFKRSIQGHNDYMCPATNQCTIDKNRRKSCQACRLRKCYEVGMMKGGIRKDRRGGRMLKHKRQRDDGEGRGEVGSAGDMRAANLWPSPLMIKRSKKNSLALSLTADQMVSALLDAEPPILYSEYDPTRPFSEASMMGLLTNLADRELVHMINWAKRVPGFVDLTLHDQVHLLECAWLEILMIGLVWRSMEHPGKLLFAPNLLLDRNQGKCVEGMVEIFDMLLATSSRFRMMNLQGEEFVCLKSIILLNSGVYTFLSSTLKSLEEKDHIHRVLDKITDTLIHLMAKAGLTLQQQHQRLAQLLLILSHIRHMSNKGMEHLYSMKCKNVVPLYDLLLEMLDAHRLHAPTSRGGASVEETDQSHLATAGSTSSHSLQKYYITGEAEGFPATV

`CCc1nnc(NS(=O)(=O)c2ccc(N)cc2)s1`: the Potency entry (in [1]; in assay [3]; in the assay with Aromatase (Homo sapiens); in assay [4]; in [5]; in assay [7]) was “inactive” throughout. Moreover, the Potency entry in assay [8], in assay [9], in [10], in assay [11], in assay [13] and in [14] was “inactive” in each case. The call in assay [2], in [6] and in assay [12] was inactive.

With `CCC(=O)c1ccc2c(c1)N(CCCN(C)C)c1ccccc1S2`, the Potency in assay [1] was 7.5 µM (active); in assay [14], 29.8 µM (active). Moreover, the Potency entry in [15], in assay [5], in [9] and in assay [13] was “inactive” throughout.

As to `CC(C)=CCC[C@](C)(O)[C@@H]1CC=C(C)CC1`, the Potency result (in assay [1]; in assay [3]; with Aromatase (Homo sapiens); in assay [4]; in [5]; in [7]) was “inactive” each time. Also, the Potency entry in assay [9], in [11] and in assay [14] was “inactive” in each case. Besides, the outcome in assay [2] and in assay [6] was inactive.

Take `Cc1cc2c(s1)Nc1ccccc1N=C2N1CCN(C)CC1`: the outcome in [2], in [17], in [19] and in assay [12] was inactive. Also, the Potency entry (in assay [16]; in assay [15]; in [18]; in assay [3]; with Aromatase (Homo sapiens); in assay [7]) was “inactive” in each case. Moreover, the Potency result in assay [8], in assay [9], in assay [11] and in [14] was “inactive” in each case. Also, the Potency in [4] was 23.7 µM (active).

On to `CNCCC(Oc1ccccc1OC)c1ccccc1` (stereo not drawn), for which the result in assay [2], in [17], in assay [19], in [6] and in assay [12] was inactive. Besides, the Potency entry (in [16]; in assay [15]; in assay [18]; in assay [3]; with Aromatase (Homo sapiens); in assay [4]) was “inactive” each time. The Potency entry in assay [7], in assay [8], in assay [9], in assay [10], in [11] and in assay [13] was “inactive” each time. Besides, the Potency entry in [14] was “inactive”.

Turning to `O=C(O)c1ccccc1Nc1cc(Cl)ccc1C(=O)O`, the Potency result (in assay [1]; in assay [18]; in [3]; with Aromatase (Homo sapiens); in assay [4]; in [5]) was “inactive” throughout. Further, the Potency entry in assay [9], in assay [10] and in assay [11] was “inactive” throughout. Also, the compound was called inactive in [2], in assay [17], in assay [19], in assay [6] and in assay [12].

Regarding `CC[C@H]1CC[C@H](NCc2cc3c(cc2OC)[C@H]2C[C@H]2C(=O)N3C)[C@H](c2ccccc2)N1`, the Potency in assay [1] was 19.3 µM (active); with Aromatase (Homo sapiens), 68.6 µM (active). Also, the Potency entry in assay [16], in assay [15], in [5], in [8], in assay [9] and in assay [11] was “inactive” each time. Further, the Potency entry in assay [13] is “inactive”. Moreover, the call in assay [17] and in [12] was inactive.

Regarding `CC(C)=CCCC(C)CCOC=O` (stereo not drawn), the Potency entry in [1], in [15], in [3], in assay [4], in [5] and in assay [14] was “inactive” each time. In [6], the outcome was inactive. Besides, the Potency in [9] is 43.6 µM (active); in [11] it was 54.5 µM (active).

As for `O=C(CC(=O)C(F)(F)F)c1ccccc1`, the outcome in assay [2], in assay [17], in assay [6] and in [12] was inactive. The Potency in assay [16] is 28 µM [inconclusive] (active); in [18], 19.6 µM (active). For the same compound, the Potency result (in assay [15]; with Aromatase (Homo sapiens); in assay [4]; in assay [5]; in [9]; in [10]) was “inactive” each time. In addition, the Potency entry in assay [11] and in [14] was “inactive” throughout.

Consider `CN(C)C(=O)NC1(c2ccccc2)CCN(CCC[C@]2(c3ccc(Cl)c(Cl)c3)CCCN(C(=O)c3ccccc3)C2)CC1`, for which the Potency was 11.6 µM (active) in [1], 6.51 µM (active) in [4], 14.6 µM (active) in assay [11] and 9.28 µM (active) in [14]. For the same compound, the Potency result (in assay [16]; in assay [15]; in assay [18]; in the assay with Aromatase (Homo sapiens); in assay [5]; in assay [9]) was “inactive” throughout. Besides, the Potency result in assay [13] is “inactive”. The compound was classed as inactive in assay [17], in [19] and in [12].

In the case of `CC(C)(C)c1ccc(OC(=O)c2ccccc2O)cc1`, the compound was called inactive in assay [2], in [17], in [6] and in assay [12]. For the same compound, the Potency entry (in assay [16]; in [15]; in [3]; with Aromatase (Homo sapiens); in [4]; in assay [5]) was “inactive” throughout. Moreover, the Potency entry in assay [7], in [8], in assay [9], in [10], in [11] and in [13] was “inactive” each time. Besides, the Potency entry in [14] was “inactive”. Also, in assay [18], the Potency was 27.3 µM (active).

For `CCCCCOc1ccc(C2SC(=O)NC2=O)cc1OCC` (stereo not drawn), the Potency in [1] is 2.37 µM (active); in assay [5], 29.8 µM (active). In addition, the Potency result in assay [16], in assay [15], in assay [18], in [3], in [4] and in [9] was “inactive” throughout. Further, the Potency entry in assay [10], in assay [11], in assay [13] and in assay [14] was “inactive” each time. Besides, the compound was classed as inactive in [17], in assay [19], in assay [6] and in [12].

Turning to `O=c1oc2c(O)c(O)cc3c(=O)oc4c(O)c(O)cc1c4c23`, the outcome in assay [2], in assay [17], in [19], in [6] and in [12] was inactive. In addition, the Potency result (in [16]; in [15]; in assay [18]; in assay [3]; with Aromatase (Homo sapiens); in assay [4]) was “inactive” each time. The Potency entry in assay [5], in [9], in assay [11], in assay [13] and in assay [14] was “inactive” each time.

With `CCOC(=O)CS`, the outcome in [2], in assay [6] and in [12] was inactive. The Potency entry (in assay [15]; in [3]; in the assay with Aromatase (Homo sapiens); in assay [4]; in [7]; in assay [9]) was “inactive” in each case. Also, the Potency result in assay [10], in assay [11] and in assay [13] was “inactive” in each case.

Turning to `NC1=NCC2c3ccccc3Cc3ccccc3N12` (stereo not drawn), the compound was classed as inactive in assay [2], in [6] and in [12]. Also, the Potency result (in assay [15]; in assay [3]; with Aromatase (Homo sapiens); in assay [4]; in [5]; in assay [11]) was “inactive” in each case. Moreover, the Potency entry in [13] and in [14] was “inactive” throughout.

For `CN1CCN(C2=Nc3ccccc3Oc3ccc(Cl)cc32)CC1`, the outcome in assay [2], in assay [17], in assay [19], in assay [6] and in assay [12] was inactive. Further, the Potency result (in assay [16]; in assay [15]; in [18]; in assay [3]; in the assay with Aromatase (Homo sapiens); in assay [4]) was “inactive” each time. The Potency result in assay [5], in assay [7], in assay [9], in assay [10], in assay [11] and in assay [13] was “inactive” throughout. In addition, in [14], the Potency result is “inactive”.

(Values after PubChem BioAssay (Tox21).)
